# Source: PubChem BioAssay
# Hits are enriched below; roughly 28% of the tested compounds scored in any of these assays.
# CYP2C19 inh = inhibitors of human CYP2C19; inhibition, % at 5 µM; CYP2C19 Supersomes, luciferin-H EGE luminescence, 30 min; AID 778; 21% of 96,000 active;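 active means CYP2C19 inhibition above a set limit at 5 µM in the primary screen, cut at about 50% in these data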;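 further: plate controls were negative control wells for no effect and 2.5 mM tranylcypromine positive control for full effect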
# CYP2C19 act = cytochrome P450 2C19 (human) activation. P33261. recombinant CYP2C19, luciferin-H EGE luminescence; active compounds read high; 0 = fully inhibited enzyme, 1 = untreated enzyme. activation factor at 5 µM. 96,000 tested, under 10 active. AID 1025;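 active means activation factor of at least 2 at 5 µM in the primary screen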;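 further: 0 = wells with 2.5 mM tranylcypromine and 1 = vehicle-only wells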
# PTK2B oligo ant = blocks oligomerization of human Pyk2 in cells | Q293 cells, Pyk2 FERM NanoBiT luminescence; active compounds read low | 0.83% of 99,000 active | z-score (the deposit names both 25 µM and 10 µM) | Q14289;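 active means Z-score of -3 or lower, scaled per plate to the spread of control and sample wells; inactive means z-score above -3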;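 further: negative z-score means lost luminescence so less FERM oligomerization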
# CYP2C9 inh = human CYP2C9 inhibition; P11712; CYP2C9 Supersomes, luciferin-H conversion, luminescence; inhibition, % at 5 µM; 20% of 96,000 active;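 active means blocking of liver enzyme CYP2C9 beyond about 50% at 5 µM, limit read from the data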
# Target sequence (P11712 whole entry, looked up): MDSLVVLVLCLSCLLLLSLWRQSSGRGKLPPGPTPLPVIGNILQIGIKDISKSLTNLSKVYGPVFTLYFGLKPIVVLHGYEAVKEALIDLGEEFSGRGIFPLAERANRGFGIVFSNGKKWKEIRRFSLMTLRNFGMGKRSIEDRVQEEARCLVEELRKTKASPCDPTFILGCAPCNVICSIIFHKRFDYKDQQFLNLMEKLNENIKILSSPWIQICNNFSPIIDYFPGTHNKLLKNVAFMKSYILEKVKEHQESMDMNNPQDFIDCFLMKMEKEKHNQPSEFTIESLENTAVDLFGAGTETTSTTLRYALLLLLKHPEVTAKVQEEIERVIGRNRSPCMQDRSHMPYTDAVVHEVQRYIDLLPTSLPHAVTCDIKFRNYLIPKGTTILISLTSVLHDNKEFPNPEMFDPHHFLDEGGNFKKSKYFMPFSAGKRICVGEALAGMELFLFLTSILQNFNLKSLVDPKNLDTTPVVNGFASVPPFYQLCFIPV
# CYP2C9 activ = increases human cytochrome P450 2C9 activity; P11712; recombinant CYP2C9, luciferin-H conversion, luminescence; active compounds read high; factor 1 = untreated enzyme, 0 = blocked; activation factor at 5 µM; 1.4% of 96,000 active; AID 1024;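 active means activation factor of 2 or more for CYP2C9 at a 5 µM dose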;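 further: 0 = sulfaphenazole-blocked wells and 1 = vehicle-only wells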
# The depositor's hits bear a star; . = not tested or not shown.
SMILES,CYP2C19 inh,CYP2C19 act,PTK2B oligo ant,CYP2C9 inh,CYP2C9 activ
CCC(C)NS(=O)(=O)c1ccc(OCC(=O)NCc2ccc3c(c2)OCO3)cc1 (stereo not drawn),36,0.6,1.8,49,0.5
Cc1ccc2c(c1)c1c(n2CC(O)Cn2nc(C)c(Br)c2C)CCCC1 (stereo not drawn),64*,0.4,-0.54,72*,0.3
O=C(CNC(=O)OCc1ccccc1)NCC(=O)N1CCCC1C(=O)OCc1ccccc1 (stereo not drawn),0,1,0.43,5,0.9
CCOC(=O)C1CCCN(c2c(NCCN(CC)c3ccccc3)c(=O)c2=O)C1 (stereo not drawn),68*,0.3,.,27,0.7
COc1ccc(OCCNS(=O)(=O)c2ccccc2)cc1,86*,0.1,-0.03,82*,0.2
CCOC(=O)C1=C(C)NC(C)=C(C(=O)OCC)C1,28,0.7,0.29,11,0.9
O=C(c1ccccc1C(F)(F)F)N1CCN(S(=O)(=O)c2ccccc2)CC1,87*,0.1,0.39,7,0.9
COc1ccccc1NC(=O)Cn1c(=O)sc2ccccc21,39,0.6,-1.8,-1,1
O=C(O)CCN1C(=O)/C(=C\c2ccc(-c3nc4ccccc4s3)o2)SC1=S,-4,1,-0.57,26,0.7
COc1ccc2[nH]c(=O)c(CN(CCO)S(=O)(=O)c3ccc4c(c3)OCCO4)cc2c1,75*,0.2,0.9,48,0.5
O=C(Cc1ccc(S(=O)(=O)N2CCOCC2)s1)Nc1nc2c(s1)CCCC2,16,0.8,-0.64,39,0.6
O=C(c1cccnc1)N1CCN(C(=O)c2ccccc2F)CC1,51*,0.5,-0.25,65*,0.3
CC(C)Oc1ccccc1C1CC(=O)Nc2cc3c(cc21)OCO3 (stereo not drawn),99*,0,-2.5,76*,0.2
CCc1nc(OCC(=O)c2ccccc2)c(C#N)c2c1COC(C)(C)C2,47,0.5,-1,28,0.7
O=C(COC(=O)c1ccccn1)Nc1ncc(C(F)(F)F)cc1Cl,35,0.7,0.96,20,0.8
CN(C)C(=O)N1CCN(C(=O)N2CCOCC2)CC1,.,.,0.51,.,.
CNc1ccc(C(O)(C(F)(F)F)C(F)(F)F)cc1C(O)(C(F)(F)F)C(F)(F)F,75*,0.3,-2.9,53*,0.5
CCN(CC)C(=O)CSc1nc2ccc(NC(=O)CSc3nccn3C)cc2s1,.,.,-0.84,.,.
Nc1nonc1C(=O)NCCNS(=O)(=O)c1ccc(Br)cc1,60*,0.4,-0.19,-13,1.1
Cc1cccc(NC(=O)CCSc2nncn2C)c1,.,.,1.6,.,.
Cc1ccc2c(c1)N(Cc1ccncc1)C(=O)C(C)O2 (stereo not drawn),81*,0.2,-0.49,89*,0.1
CCOC(=O)Nc1ccc2c(c1)N(C(=O)CCN(C)C)c1ccccc1S2,23,0.8,-0.52,2,1
COc1cc(/C=C/C(=O)NNc2c(F)c(F)cc(F)c2F)ccc1OC(F)F,73*,0.3,0.64,8,0.9
Cc1cccc(-n2nnc3cnn(C)c3c2=O)c1,14,0.9,1.3,-1,1
COc1ccccc1CCNC(=O)CSc1nc(-c2ccco2)cc(C(F)(F)F)n1,3,1,.,5,0.9
SMILES,CYP2C19 inh,CYP2C19 act,PTK2B oligo ant,CYP2C9 inh,CYP2C9 activ
COc1ccc(S(=O)(=O)N2CCC(C(=O)N3CCc4ccccc4C3)CC2)cc1,47,0.5,1.4,-177,2.8*
COCCn1c(SCC(=O)Nc2ccc(S(=O)(=O)N3CCOCC3)cc2)nc2ccccc21,16,0.8,-0.59,66*,0.3
CCC(C)(C)C(=O)Nc1ccc(OC)cc1[N+](=O)[O-],28,0.7,0.43,9,0.9
COCc1cc(C)nc(N2CCN(Cc3ccccc3)CC2)c1C#N,95*,0.1,-0.06,14,0.9
COc1ccc(Cl)cc1NC(=O)Cn1c(=O)n2nc(C)nc2c2ccccc21,59*,0.4,.,34,0.7
CCOc1ccccc1NC(=S)NC(=O)CCCOc1ccc(Cl)cc1Cl,17,0.8,0.07,-7,1.1
Cc1nc2ccc(S(=O)(=O)NCC(=O)N3CCc4ccccc43)cc2s1,18,0.8,0.67,-66,1.7
Cc1ccc(/C=N/N2CCN(c3ccncc3S(=O)(=O)N3CCCCC3)CC2)cc1,-2,1,-0.95,10,0.9
O=S(=O)(c1cnccc1N1CCN(/N=C/c2ccc(Cl)cc2)CC1)N1CCCCC1,33,0.7,-0.12,60*,0.4
O=C(COc1ccccc1)NCCSCc1ccco1,85*,0.1,0.91,63*,0.4
CCOc1ccccc1NC(=O)N1CCCC(c2nc3c(nnn3Cc3ccc(C)cc3)c(=O)[nH]2)C1 (stereo not drawn),14,0.9,-1.1,6,0.9
Cc1noc(C)c1CSc1ncnc2ccccc12,96*,0,-0.23,86*,0.1
COc1cccc(CSc2nnc(-c3ccc(F)cc3)o2)c1,17,0.8,-1.1,-21,1.2
CCN(C(=O)COC(=O)C(Cc1ccccc1)N1C(=O)c2ccccc2C1=O)C1CCS(=O)(=O)C1 (stereo not drawn),40,0.6,-0.29,26,0.7
N#Cc1cc2c(nc1SCC(=O)Nc1sc3c(c1C#N)CCC3)CCC2,-14,1.1,-0.99,-4,1
Cc1ccccc1CS(=O)(=O)Cc1ccc(C(=O)NCc2ccccn2)o1,10,0.9,1.3,10,0.9
COc1cccc(C(=O)O/N=C(\N)c2ccncc2)c1OC,.,.,0.33,.,.
COc1ccc(CC(=O)Nc2ccc(-c3cn4ccc(C)cc4n3)cc2)cc1,67*,0.3,-0.18,41,0.6
O=S(=O)(Nc1nc2ccccc2[nH]1)c1ccc2ccccc2c1,74*,0.3,1.5,44,0.6
CCOn1c(=O)c(C)[n+]([O-])c2ccccc21,.,.,0.19,.,.
CC(=O)c1cc(-c2ccccc2)n(CC(=O)NCc2cccs2)c1C,88*,0.1,0.85,41,0.6
COc1ccccc1-c1nnc2n1N=C(C)CS2,15,0.9,0.02,-1,1
CCC(C)(C)NC(=O)C(c1ccco1)N(C(=O)c1csnn1)c1cccc(F)c1 (stereo not drawn),13,0.9,-0.12,-10,1.1
CCOC(=O)c1c(NC(=O)c2ccco2)n(C2CCCCC2)c2nc3ccccc3nc12,-3,1,-1.6,55*,0.5
CC(=O)Nc1ccc(NC(=O)/C(Cl)=C/c2ccccc2)cc1,10,0.9,0.36,-3,1
O=C(O)c1ccc(C(=O)Nc2cccc(NC(=O)C3CCCO3)c2)cc1 (stereo not drawn),-3,1,-0.07,1,1
COc1ccc(NC(=O)CN(c2ccc(C)cc2)S(C)(=O)=O)c(OC)c1,78*,0.2,-0.02,98*,0
CC(C)n1nc(C(=O)NCCc2ccc(S(N)(=O)=O)cc2)c2ccccc2c1=O,9,0.9,-0.25,63*,0.4
